# Assay results from PubChem BioAssay (NCATS).
# “And” between values parts separate entries of the source, which are not always exact repeats. Equal entries are not always repeated. Records with an inconclusive call do not appear. The source made the active and inactive calls. The call rests on the fitted dose curve; in most records, active means well fitted inhibition curve with a large enough effect in the signal ratio, with a control signal flat (not every such curve was filed as active); inconclusive means small, poorly fitted or top-dose-only effect, or effect the other way, or a change in a side signal; inactive means no such curve, though single readings can be large or run the other way; the % refers to the signal ratio.
# System: not listed separately
# Test: qHTS assay for small molecule antagonists of retinoid X receptor alpha signaling (AID 588546)
# Conditions: HEK293T RXRa-UAS-bla, beta-lactamase ratio, antagonist mode; measured here: W530 green channel, cytotoxicity proxy
# Summary of the method: (§1)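 Beta-lactamase reporter inhibition, read as CCF4 fluorescence ratio (ex 405, em 460/530 nm) after 2 h at RT. HEK293T UAS-bla cells, 2500/well, were stimulated with 9-cis-RA at 500 or 100 nM final alongside test compound for 18 h at 37 C.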
# On the % scale 0 is the no-effect control and ±100 the full control effect.
row,SMILES,max response
1,CC(C)=C1CCC(C)CC1=O (configuration not stated),3.58%
2,O=C(O)c1ccc(C(=O)O)cc1,-3.66% and -13.6%
3,CCOc1ccccc1N,-5.65%
4,CC(C)(O)CCC(C)(C)O,-5.49%
5,C=C(C)OC(C)=O,12.2%
6,CC(=O)c1cc(C)oc1C,4.07%
7,CC(N)CN (configuration not stated),-2.44%
8,O=C1NC(=O)c2cc([N+](=O)[O-])ccc21,4.85%
9,CCC1CO1 (configuration not stated),-10.7%
10,CCNS(=O)(=O)c1ccc(C)cc1,0.888%
11,Nc1cccc([N+](=O)[O-])c1,-9.54%
12,Nc1ccccc1[N+](=O)[O-],1.56%
13,Nc1c(Cl)cc(Cl)cc1Cl,1.94%
14,COC(=O)CC#N,-3.78%
15,Cc1ccccc1C(=O)O,-2.02%
16,CO[Si](CCCNCCC[Si](OC)(OC)OC)(OC)OC,7.72%
17,CC1(N)CCC(C(C)(C)N)CC1 (configuration not stated),4.37%
18,C=Cc1ccccn1,-12.9%
19,CCCCCCO,-3.18%
20,CCC(C)O (configuration not stated),2.22%

row,SMILES,max response
1,CC(O)CC(C)O (configuration not stated),14.5%
2,CCCCCCCCC,-11.2%
3,CCN(CC)c1cccc(O)c1,6.69%
4,Cc1ccc(C)cc1,-6.14%
5,O=C(O)c1cc(Cl)cc(Cl)c1,-0.682%
6,C[C@@H]1O[C@@H](O[C@@H]2[C@@H](O)[C@H](OCCc3ccc(O)c(O)c3)O[C@H](CO[C@@H]3O[C@H](CO)[C@@H](O)[C@H](O)[C@H]3O)[C@H]2OC(=O)/C=C/c2ccc(O)c(O)c2)[C@H](O)[C@H](O)[C@H]1O,-0.609%
7,CNc1ccccc1,-0.675%
8,Nc1cc(Cl)c(N)c(Cl)c1,7.26% and 6.97%
9,CC(C)(C)OC=O,-10.7%
10,Cc1cccc(C(=O)O)c1,-2.27%
11,CNC(=O)c1ccccc1,-1.2%
12,Cc1ccc2oc(=O)ccc2c1,-0.906%
13,CCOC(=O)OCC,10.9%
14,O=[N+]([O-])c1ccccc1CCO,-5.47%
15,N#Cc1ccccc1,0.37%
16,Cc1c(N)cccc1[N+](=O)[O-],-6.48%
17,Clc1ccccn1,-9.05%
18,Nc1cc([N+](=O)[O-])ccc1C(=O)O,-12.5% and -8.81%
19,CC(O)COC(C)(C)C (configuration not stated),0.664%
20,CCC(C)(C)C,-12.5%

# Biological target: Retinoic acid receptor RXR-alpha (Homo sapiens) (UniProt P19793)
# Sequence (P19793 whole entry, looked up): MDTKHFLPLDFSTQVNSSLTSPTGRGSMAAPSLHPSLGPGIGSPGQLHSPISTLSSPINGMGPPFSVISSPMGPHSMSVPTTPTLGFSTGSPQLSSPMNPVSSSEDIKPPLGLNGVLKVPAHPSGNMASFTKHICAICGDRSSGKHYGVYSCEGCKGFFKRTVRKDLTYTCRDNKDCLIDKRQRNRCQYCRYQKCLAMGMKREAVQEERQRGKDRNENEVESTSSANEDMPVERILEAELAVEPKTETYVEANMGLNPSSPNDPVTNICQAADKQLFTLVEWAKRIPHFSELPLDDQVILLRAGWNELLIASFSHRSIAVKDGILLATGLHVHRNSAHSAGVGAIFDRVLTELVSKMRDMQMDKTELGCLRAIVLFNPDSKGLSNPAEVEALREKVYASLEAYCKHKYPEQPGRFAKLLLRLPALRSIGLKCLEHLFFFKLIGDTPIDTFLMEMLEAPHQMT
# Test: as above
# Conditions: HEK293T RXRa-UAS-bla, beta-lactamase ratio, antagonist mode
# Summary of the method: as §1
row,SMILES,max response
1,CC(C)=C1CCC(C)CC1=O (configuration not stated),6.87% (inactive)
2,O=C(O)c1ccc(C(=O)O)cc1,1.97% (inactive) and -1.47% (inactive)
3,CCOc1ccccc1N,20.5% (inactive)
4,CC(C)(O)CCC(C)(C)O,1.42% (inactive)
5,C=C(C)OC(C)=O,-11.4% (inactive)
6,CC(=O)c1cc(C)oc1C,0.525% (inactive)
7,CC(N)CN (configuration not stated),12.6% (inactive)
8,O=C1NC(=O)c2cc([N+](=O)[O-])ccc21,7.59% (inactive)
9,CCC1CO1 (configuration not stated),-1.32% (inactive)
10,CCNS(=O)(=O)c1ccc(C)cc1,3.72% (inactive)
11,Nc1cccc([N+](=O)[O-])c1,1.86% (inactive)
12,Nc1ccccc1[N+](=O)[O-],-0.391% (inactive)
13,Nc1c(Cl)cc(Cl)cc1Cl,4.53% (inactive)
14,COC(=O)CC#N,-0.774% (inactive)
15,Cc1ccccc1C(=O)O,37.3% (inactive)
16,CO[Si](CCCNCCC[Si](OC)(OC)OC)(OC)OC,10.8% (inactive)
17,CC1(N)CCC(C(C)(C)N)CC1 (configuration not stated),0.335% (inactive)
18,C=Cc1ccccn1,-1.58% (inactive)
19,CCCCCCO,-1.79% (inactive)

row,SMILES,max response
1,CCC(C)O (configuration not stated),4.59% (inactive)
2,CC(O)CC(C)O (configuration not stated),3.51% (inactive)
3,CCCCCCCCC,0.715% (inactive)
4,CCN(CC)c1cccc(O)c1,9.83% (inactive)
5,Cc1ccc(C)cc1,34.4% (inactive)
6,O=C(O)c1cc(Cl)cc(Cl)c1,11.3% (inactive)
7,C[C@@H]1O[C@@H](O[C@@H]2[C@@H](O)[C@H](OCCc3ccc(O)c(O)c3)O[C@H](CO[C@@H]3O[C@H](CO)[C@@H](O)[C@H](O)[C@H]3O)[C@H]2OC(=O)/C=C/c2ccc(O)c(O)c2)[C@H](O)[C@H](O)[C@H]1O,-6.94% (inactive)
8,CNc1ccccc1,29.8% (inactive)
9,Nc1cc(Cl)c(N)c(Cl)c1,-5.31% (inactive) and -44.9% (inactive)
10,CC(C)(C)OC=O,2.16% (inactive)
11,Cc1cccc(C(=O)O)c1,12.5% (inactive)
12,CNC(=O)c1ccccc1,15.4% (inactive)
13,Cc1ccc2oc(=O)ccc2c1,-15.9% (inactive)
14,CCOC(=O)OCC,-0.211% (inactive)
15,O=[N+]([O-])c1ccccc1CCO,-8.97% (inactive)
16,N#Cc1ccccc1,1.5% (inactive)
17,Cc1c(N)cccc1[N+](=O)[O-],-2.95% (inactive)
18,Clc1ccccn1,21.3% (inactive)
